High-throughput results: PubChem BioAssay, several laboratories
This is a sample that favours compounds with a hit; in the whole collection about 0.66% have one here.
SK-BR-3 tox 24h: SK-BR-3 proliferation inhibitors. SK-BR-3 viability, CellTiter-Glo ATP luminescence, 24 h; stronger effect = lower value. viability, % at 10 µM. 41,000 compounds, 0.47% hits;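 active = viability at or below the median of all test compounds minus 3 SD, in both replicates if run twice, cut at about 45% in these data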;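 note: 100% = median untreated cell wells and 0% = median positive control drug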
mHtt clearance: compounds clearing mutant huntingtin protein. HeLa Exon1htt(103Q)mCFP, aggregate imaging; zero = plate's median compound well. inhibition, % at 1.5 µM. 47,000 compounds, 0.42% hits. AID 853;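 active = inhibition of aggregate fluorescence above about 70%, also judged a hit by eye on the cell image, limit read from the data, passing the limit was not always enough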;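 note: cells exposed to compound for three days before fixation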
Active calls of the source: *; . = no result shown.

SMILES	SK-BR-3 tox 24h	mHtt clearance
CC(C)C(=O)N1CCN(c2ccc(NC(=O)c3cccs3)cc2)CC1	.	79*
CCOc1cc(C(=S)N2CCN(C)CC2)ccc1OCC(=O)N1CCOCC1	87	.
CCCC1C2C(=O)N(c3ccccc3OC)C(=O)C2ON1c1ccccc1 (centres undefined)	82	1
COc1cccc(N2CCN(c3c4c(nc5ncnn35)CCC4)CC2)c1	25*	-9
O=C(Cn1nnc(-c2cccs2)n1)N1CCc2ccccc2C1	52	.
O=C(Nc1ccc(NC(=O)C2CC2)nc1)c1ccccn1	84	-3
COc1ccc(CN(C(=O)c2ccco2)c2ccccc2)cc1	.	-24
c1coc(-c2nc(-c3ccncc3)no2)c1	.	26
CC(=O)Nc1nonc1NC(C)=O	81	.
CCCCCC(=O)Nc1ccc2oc(-c3cccnc3)nc2c1	111	71*
CCn1c(CSc2ncccn2)nnc1SCC(=O)N1CCc2ccccc21	87	.
CCCC(C)C(=O)N(Cc1ccccc1)c1ccccn1 (centres undefined)	.	19
COc1cc2nc(N3CCN(C(=O)c4ccco4)CC3)nc(N)c2cc1OC	44*	.
OC12CCCCC1C(c1ccc3c(c1)OCO3)N(Cc1ccc(F)cc1)CC2 (centres undefined)	70	57
O=C(CCCn1c(=O)[nH]c2cc(Cl)ccc2c1=O)NCC1CCCO1 (centres undefined)	94	.
CC(C)C(C(=O)NCc1ccco1)N(C(=O)CNS(=O)(=O)c1ccc(Cl)cc1)C1CCCC1 (centres undefined)	84	0
COc1ccc(N(Cc2cc(=O)[nH]c3ccccc23)C(=O)c2ccco2)cc1	44*	.
CC(C)(C)C(=O)NC1CCN(C(=O)N2CCCC2)CC1	.	99*
O=C(Cc1cccs1)NCC1CCCO1 (centres undefined)	35*	9
COC(=O)/C=C/S(=O)(=O)c1ccc(NC(C)=O)cc1	2.1*	-18
COc1ccccc1NS(=O)(=O)c1ccc(NC(C)=O)cc1	106	22
COc1cnn(-c2ccccc2)c(=O)c1N(C)C	132	6
CC(C)[C@H](NC(=O)C1(c2ccccc2)CCN(C(=O)OC(C)(C)C)CC1)C(=O)O	84	.
O=C1c2oc3ccccc3c(=O)c2C(c2cccnc2)N1CCCN1CCOCC1 (centres undefined)	91	.
Cc1cc2oc3c(c(=O)c2cc1C)C(c1cccc(Br)c1)N(Cc1ccco1)C3=O (centres undefined)	42*	-157
SMILES	SK-BR-3 tox 24h	mHtt clearance
Cc1c(O)cc2n(c1=O)-c1ccccc1C2(C)C	.	-12
CCC1Oc2ccccc2N(CC(=O)Nc2ccc3c(c2)OCCO3)C1=O (centres undefined)	81	.
O=C(NC1CCCCCC1)c1c(F)c(F)c(F)c(F)c1F	80	.
CCOC(=O)C1CCN(c2c(NCc3ccc(C(=O)NCCOC)cc3)c(=O)c2=O)CC1	76	4
O=C(CCn1c(=O)oc2ccccc21)N(Cc1ccccc1)c1ccccn1	86	73*
COc1cc(S(=O)(=O)N2CCN(c3ccccc3F)CC2)c(OC)cc1Cl	104	.
CCCN=CC1=C(O)CC(c2ccccc2)CC1=O (centres undefined)	.	-28
Cc1cc(C)c(NC(=O)C2CCCN2C)c(C)c1 (centres undefined)	.	18
COc1ccc2ncn(-c3ccccc3)c2c1	101	75*
O=C(COc1ccc(F)c(Cl)c1)c1ccc[nH]1	.	-8
CC(C)(C)C(=O)NC1CCN(S(C)(=O)=O)CC1	.	40
Cc1c(/C=N/n2cnnc2)c2ccccc2n1C	99	.
CCOc1ccc(OCC)c(NC(=O)CSCC(=O)O)c1	102	-28
O=C(Nc1ccc(C(=O)N2CCOCC2)cc1)c1cccs1	.	-10
Cc1nc(CCNS(=O)(=O)c2cccs2)cs1	74	.
Cc1ccc(-c2csc(NC(=O)c3ccno3)n2)cc1	.	20
O=C(Cc1ccc(Cl)cc1)Nc1ccc2oc(-c3ccncc3)nc2c1	34*	-10
CCOc1ccc(S(=O)(=O)N2CCN(c3ccc(OC)cc3)CC2)c2cccnc12	77	0
NC(=O)CCn1c(=O)oc2ccccc21	91	14
CCC(=O)Nc1ccc2c(c1)ncn2-c1ccc(OC)cc1	.	-57
CCOc1ccc(S(=O)(=O)N2CCN(c3ccccc3)CC2)c2cccnc12	42*	.
O=C(CCC(=O)c1ccc[nH]1)c1ccc(Cl)cc1	.	75*
NC(=O)c1oc2ccccc2c1NC(=O)c1ccccc1	.	-16
O=C(Cc1ccccc1)Nc1ccc2oc(-c3cccnc3)nc2c1	82	21
CC(=O)NC(Cc1ccccc1C)C(=O)NC1CCN(c2c3c(nc4ncnn24)CCC3)CC1 (centres undefined)	100	.
SMILES	SK-BR-3 tox 24h	mHtt clearance
CC1CCN(CCCNC(=O)c2cc3sccc3n2C)CC1	42*	.
CC(=O)Nc1cc(OC(C)=O)c2nonc2c1OC(C)=O	2.2*	.
COc1ccc(N2CCN(CCCNC(=O)c3cc4sccc4n3C)CC2)cc1	.	-1
Cc1ccc(C)n1-c1ccc(N2CCOCC2)cc1	85	97*
CCOC(=O)Nc1cc(OCC)c(NC(=O)C2CC2)cc1OCC	118	16
O=C(Nc1ccccc1)N1CCN(c2nc3ccccc3s2)CC1	64	-30
CCOc1ccc(CC(=O)Nc2c(C(N)=O)oc3ccccc23)cc1OCC	34*	.
CS(=O)(=O)n1nc(OC(=O)c2cccc3ccccc23)cc1N	42*	-32
c1ccn(-c2ccc(N3CCOCC3)cc2)c1	.	-25
O=C(Nc1ccc(F)cc1)N1CCN(c2nc3ccccc3s2)CC1	41*	-10
Cc1nc(CCNC(=O)COc2ccccc2)cs1	.	74*
O=C(NC1CCCCC1)C(c1ccco1)N(Cc1cccs1)C(=O)Cn1nnc2ccccc21 (centres undefined)	84	35
COC(=O)c1[nH]c2ccc(C)cc2c1NS(=O)(=O)c1ccc(F)c(C)c1	78	0
O=C(NCc1ccco1)C(c1ccco1)N(Cc1cccs1)C(=O)Cn1nnc2ccccc21 (centres undefined)	.	83*
OC12CCCCC1C(c1ccc3c(c1)OCO3)N(Cc1ccccc1F)CC2 (centres undefined)	73	73*
COc1ccccc1OCc1nnc(SCC(=O)NCc2ccco2)n1-c1ccccc1	.	27
CCCCC(=O)Nc1ncc2c(n1)CC(C)(C)CC2=O	114	14
CCCCC(=O)C1=C(N2CCCC2)CC(C)(C)CC1=O	.	72*
CNC(=O)C1CC(=O)N(CCc2ccc(OC)cc2)C(=Nc2ccc(OC)cc2)S1 (centres undefined)	.	42
COc1cc2nc(N3CCN(C(=O)C4COc5ccccc5O4)CC3)nc(N)c2cc1OC (centres undefined)	91	.
O=C(CN1C(=O)C2C3C=CC(C3)C2C1=O)Nc1ccc2c(c1)OCCO2 (centres undefined)	32*	.
COc1ccc(S(=O)(=O)n2nc(OC(=O)c3ccccc3Br)cc2N)cc1	97	.
CC(C)(C)C(=O)Nc1ccc(S(=O)(=O)c2ccc(NC(=O)C(C)(C)C)cc2)cc1	.	-108
Cn1c(CSc2ncccn2)nnc1SCC(=O)N1CCCc2ccccc21	24*	.
Cc1ccc2oc3c(c(=O)c2c1)C(c1cccc(Br)c1)N(Cc1ccco1)C3=O (centres undefined)	91	.
Cc1cc(OCC(=O)Nc2ccc3oc(-c4ccncc4)nc3c2)ccc1Cl	89	.
CCCOc1ccc(C(=O)N2CCN(c3ccc(N)cc3Cl)CC2)cc1	84	.
CCCS(=O)(=O)N1CCCC(C(=O)NCc2ccc3c(c2)OCO3)C1 (centres undefined)	.	22
